Data from ChEMBL document CHEMBL1961873, “Compounds: GSK PKIS; Assays: Nanosyn kinase panel” (2012).

Assays:
[1] = biological target: Sphingosine kinase 1 (Homo sapiens) (UniProt Q9NYA1); details: at 1 µM;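 also: mean SPHK1 inhibition value reported from the GSK PKIS kinase panel screen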
[2] = biological target: T1, Sphingosine kinase 2 (Homo sapiens) (UniProt Q9NRA0); details: at 0.1 µM
T1 sequence (whole entry): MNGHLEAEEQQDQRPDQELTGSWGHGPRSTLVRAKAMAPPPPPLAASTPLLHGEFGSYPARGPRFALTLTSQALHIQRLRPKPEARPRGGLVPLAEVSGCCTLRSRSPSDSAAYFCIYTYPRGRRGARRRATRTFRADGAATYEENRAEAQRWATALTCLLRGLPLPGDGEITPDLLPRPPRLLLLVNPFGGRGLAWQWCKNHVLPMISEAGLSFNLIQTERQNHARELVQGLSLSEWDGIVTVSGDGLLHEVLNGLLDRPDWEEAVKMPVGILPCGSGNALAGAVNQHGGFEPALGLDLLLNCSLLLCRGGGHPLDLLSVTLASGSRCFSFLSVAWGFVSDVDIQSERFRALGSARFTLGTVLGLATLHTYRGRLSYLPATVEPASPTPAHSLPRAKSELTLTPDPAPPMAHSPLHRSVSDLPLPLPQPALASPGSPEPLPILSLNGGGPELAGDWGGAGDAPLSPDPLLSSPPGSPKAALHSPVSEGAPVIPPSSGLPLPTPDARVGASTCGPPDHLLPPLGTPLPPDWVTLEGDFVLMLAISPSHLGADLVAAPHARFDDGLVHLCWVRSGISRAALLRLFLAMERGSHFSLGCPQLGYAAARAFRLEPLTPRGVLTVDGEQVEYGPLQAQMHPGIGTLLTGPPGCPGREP

[3] = biological target: T1, Sphingosine kinase 2 (Homo sapiens); details: at 1 µM
[4] = biological target: Casein kinase II subunit alpha (Homo sapiens) (UniProt P68400); details: at 0.1 µM
[5] = biological target: Casein kinase II subunit alpha (Homo sapiens) (UniProt P68400); details: at 1 µM
[6] = biological target: T2, Inhibitor of nuclear factor kappa-B kinase subunit alpha (Homo sapiens) (UniProt O15111); details: at 0.1 µM
T2 sequence (whole entry): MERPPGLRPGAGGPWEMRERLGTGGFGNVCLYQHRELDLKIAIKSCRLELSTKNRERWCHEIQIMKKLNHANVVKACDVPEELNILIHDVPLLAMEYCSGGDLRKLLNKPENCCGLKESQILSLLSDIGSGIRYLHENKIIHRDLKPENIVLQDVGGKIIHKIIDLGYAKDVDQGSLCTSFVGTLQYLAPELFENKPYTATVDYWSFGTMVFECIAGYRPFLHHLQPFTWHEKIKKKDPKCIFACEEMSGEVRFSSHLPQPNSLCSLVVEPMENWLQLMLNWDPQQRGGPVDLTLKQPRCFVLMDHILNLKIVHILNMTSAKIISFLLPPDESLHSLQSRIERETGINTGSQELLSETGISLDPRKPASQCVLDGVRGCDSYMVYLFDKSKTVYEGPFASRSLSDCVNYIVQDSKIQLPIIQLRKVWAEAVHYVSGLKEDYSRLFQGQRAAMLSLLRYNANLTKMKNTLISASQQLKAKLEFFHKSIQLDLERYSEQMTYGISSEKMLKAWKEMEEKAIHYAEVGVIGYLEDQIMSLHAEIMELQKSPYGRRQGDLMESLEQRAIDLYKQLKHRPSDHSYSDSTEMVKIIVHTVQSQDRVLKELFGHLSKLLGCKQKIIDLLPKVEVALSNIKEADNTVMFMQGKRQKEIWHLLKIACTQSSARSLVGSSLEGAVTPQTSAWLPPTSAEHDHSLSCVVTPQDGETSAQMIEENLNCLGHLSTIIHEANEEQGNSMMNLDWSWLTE

[7] = biological target: T2, Inhibitor of nuclear factor kappa-B kinase subunit alpha (Homo sapiens); details: at 1 µM
[8] = biological target: T3, Inhibitor of nuclear factor kappa-B kinase subunit beta (Homo sapiens) (UniProt O14920); details: at 0.1 µM
T3 sequence (whole entry): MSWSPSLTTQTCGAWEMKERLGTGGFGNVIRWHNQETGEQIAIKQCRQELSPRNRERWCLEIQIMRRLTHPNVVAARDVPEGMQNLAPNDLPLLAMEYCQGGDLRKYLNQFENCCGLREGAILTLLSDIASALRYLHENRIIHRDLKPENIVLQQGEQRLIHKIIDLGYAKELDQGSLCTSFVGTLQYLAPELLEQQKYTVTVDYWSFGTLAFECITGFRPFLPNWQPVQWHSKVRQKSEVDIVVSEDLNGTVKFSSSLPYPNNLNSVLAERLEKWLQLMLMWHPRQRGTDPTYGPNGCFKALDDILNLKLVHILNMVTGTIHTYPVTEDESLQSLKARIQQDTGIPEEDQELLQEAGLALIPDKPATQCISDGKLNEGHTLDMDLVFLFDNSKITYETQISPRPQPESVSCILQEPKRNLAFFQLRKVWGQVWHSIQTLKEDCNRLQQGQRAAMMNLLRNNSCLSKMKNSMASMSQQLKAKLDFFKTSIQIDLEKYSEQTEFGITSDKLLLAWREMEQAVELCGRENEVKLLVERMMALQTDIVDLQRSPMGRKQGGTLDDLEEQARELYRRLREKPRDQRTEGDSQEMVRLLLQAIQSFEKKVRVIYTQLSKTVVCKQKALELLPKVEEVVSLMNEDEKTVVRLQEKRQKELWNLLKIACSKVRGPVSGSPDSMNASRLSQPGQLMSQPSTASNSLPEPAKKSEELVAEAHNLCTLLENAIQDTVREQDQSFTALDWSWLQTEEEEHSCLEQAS

[9] = biological target: T3, Inhibitor of nuclear factor kappa-B kinase subunit beta (Homo sapiens); details: at 1 µM
[10] = biological target: T4, Inhibitor of nuclear factor kappa-B kinase subunit epsilon (Homo sapiens) (UniProt Q14164); details: at 0.1 µM
T4 sequence (whole entry): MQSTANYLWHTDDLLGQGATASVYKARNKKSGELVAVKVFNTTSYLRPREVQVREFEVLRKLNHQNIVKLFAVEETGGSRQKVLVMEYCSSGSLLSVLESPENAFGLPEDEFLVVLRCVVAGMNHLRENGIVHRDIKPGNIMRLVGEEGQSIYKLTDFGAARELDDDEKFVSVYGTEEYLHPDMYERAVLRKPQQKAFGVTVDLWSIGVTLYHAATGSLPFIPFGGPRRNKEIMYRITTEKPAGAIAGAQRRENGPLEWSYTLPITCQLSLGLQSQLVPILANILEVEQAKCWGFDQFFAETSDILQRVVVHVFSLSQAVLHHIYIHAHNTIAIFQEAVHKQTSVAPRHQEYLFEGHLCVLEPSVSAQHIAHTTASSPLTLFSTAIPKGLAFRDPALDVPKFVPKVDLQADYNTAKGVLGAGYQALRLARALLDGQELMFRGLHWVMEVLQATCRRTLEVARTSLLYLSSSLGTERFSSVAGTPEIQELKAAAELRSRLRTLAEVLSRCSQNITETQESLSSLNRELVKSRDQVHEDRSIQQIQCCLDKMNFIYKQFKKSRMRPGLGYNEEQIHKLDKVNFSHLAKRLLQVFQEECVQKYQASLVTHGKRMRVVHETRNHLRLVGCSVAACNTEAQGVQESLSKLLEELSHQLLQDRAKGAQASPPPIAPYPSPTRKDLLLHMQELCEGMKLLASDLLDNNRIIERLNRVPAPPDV

[11] = biological target: T4, Inhibitor of nuclear factor kappa-B kinase subunit epsilon (Homo sapiens); details: at 1 µM
[12] = biological target: T5, Serine/threonine-protein kinase Nek1 (Homo sapiens) (UniProt Q96PY6); details: at 0.1 µM
T5 sequence (whole entry): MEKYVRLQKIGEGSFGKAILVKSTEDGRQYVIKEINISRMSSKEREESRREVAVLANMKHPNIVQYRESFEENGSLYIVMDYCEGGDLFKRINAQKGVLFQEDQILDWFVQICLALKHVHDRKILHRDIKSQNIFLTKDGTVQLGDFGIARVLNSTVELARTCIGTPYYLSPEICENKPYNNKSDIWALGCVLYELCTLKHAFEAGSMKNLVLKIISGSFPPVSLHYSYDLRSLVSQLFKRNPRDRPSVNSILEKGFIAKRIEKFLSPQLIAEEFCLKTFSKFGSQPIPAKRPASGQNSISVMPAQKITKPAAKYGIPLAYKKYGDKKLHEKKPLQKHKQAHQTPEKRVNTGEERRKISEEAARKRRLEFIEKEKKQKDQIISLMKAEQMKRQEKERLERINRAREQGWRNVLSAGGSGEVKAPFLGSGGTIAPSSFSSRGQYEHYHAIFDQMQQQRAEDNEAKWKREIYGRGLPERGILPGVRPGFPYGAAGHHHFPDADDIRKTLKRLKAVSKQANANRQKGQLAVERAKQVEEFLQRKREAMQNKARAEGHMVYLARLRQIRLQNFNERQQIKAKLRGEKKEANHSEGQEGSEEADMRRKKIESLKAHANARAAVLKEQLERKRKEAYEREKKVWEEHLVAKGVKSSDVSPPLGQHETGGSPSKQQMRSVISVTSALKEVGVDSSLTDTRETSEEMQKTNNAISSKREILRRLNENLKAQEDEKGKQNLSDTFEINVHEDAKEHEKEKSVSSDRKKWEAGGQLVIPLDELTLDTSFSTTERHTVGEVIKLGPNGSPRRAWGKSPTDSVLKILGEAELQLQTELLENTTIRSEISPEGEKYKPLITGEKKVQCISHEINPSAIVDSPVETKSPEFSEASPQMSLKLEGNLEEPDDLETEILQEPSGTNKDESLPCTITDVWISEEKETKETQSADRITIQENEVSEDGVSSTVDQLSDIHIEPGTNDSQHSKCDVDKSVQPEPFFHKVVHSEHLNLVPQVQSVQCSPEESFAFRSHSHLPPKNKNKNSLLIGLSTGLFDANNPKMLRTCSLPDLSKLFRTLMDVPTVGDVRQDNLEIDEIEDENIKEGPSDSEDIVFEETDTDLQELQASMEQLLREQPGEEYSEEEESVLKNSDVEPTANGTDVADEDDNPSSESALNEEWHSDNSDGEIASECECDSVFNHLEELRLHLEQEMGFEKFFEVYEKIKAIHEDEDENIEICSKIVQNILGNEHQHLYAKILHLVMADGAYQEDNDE

[13] = biological target: T5, Serine/threonine-protein kinase Nek1 (Homo sapiens); details: at 1 µM
[14] = biological target: T6, Serine/threonine-protein kinase Nek2 (Homo sapiens) (UniProt P51955); details: at 0.1 µM
T6 sequence (whole entry): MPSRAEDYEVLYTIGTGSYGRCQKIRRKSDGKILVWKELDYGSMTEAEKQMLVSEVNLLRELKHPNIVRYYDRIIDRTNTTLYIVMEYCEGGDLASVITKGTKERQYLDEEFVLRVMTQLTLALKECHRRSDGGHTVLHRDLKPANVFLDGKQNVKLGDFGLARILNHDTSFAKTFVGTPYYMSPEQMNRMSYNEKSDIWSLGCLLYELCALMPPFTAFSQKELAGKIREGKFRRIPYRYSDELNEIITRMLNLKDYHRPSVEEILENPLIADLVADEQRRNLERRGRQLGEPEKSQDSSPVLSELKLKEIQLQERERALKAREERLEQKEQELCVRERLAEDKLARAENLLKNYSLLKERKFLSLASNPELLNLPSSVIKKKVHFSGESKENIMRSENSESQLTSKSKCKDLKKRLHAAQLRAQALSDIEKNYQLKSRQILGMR

[15] = biological target: T6, Serine/threonine-protein kinase Nek2 (Homo sapiens); details: at 1 µM
[16] = biological target: Serine/threonine-protein kinase Nek6 (Homo sapiens) (UniProt Q9HC98); details: at 0.1 µM
[17] = biological target: Serine/threonine-protein kinase Nek6 (Homo sapiens) (UniProt Q9HC98); details: at 1 µM
[18] = biological target: Serine/threonine-protein kinase Nek7 (Homo sapiens) (UniProt Q8TDX7); details: at 0.1 µM
[19] = biological target: Serine/threonine-protein kinase Nek7 (Homo sapiens) (UniProt Q8TDX7); details: at 1 µM
[20] = biological target: T7, Serine/threonine-protein kinase Nek9 (Homo sapiens) (UniProt Q8TD19); details: at 0.1 µM;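 also: reported value is the mean percent inhibition of NEK9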
T7 sequence (whole entry): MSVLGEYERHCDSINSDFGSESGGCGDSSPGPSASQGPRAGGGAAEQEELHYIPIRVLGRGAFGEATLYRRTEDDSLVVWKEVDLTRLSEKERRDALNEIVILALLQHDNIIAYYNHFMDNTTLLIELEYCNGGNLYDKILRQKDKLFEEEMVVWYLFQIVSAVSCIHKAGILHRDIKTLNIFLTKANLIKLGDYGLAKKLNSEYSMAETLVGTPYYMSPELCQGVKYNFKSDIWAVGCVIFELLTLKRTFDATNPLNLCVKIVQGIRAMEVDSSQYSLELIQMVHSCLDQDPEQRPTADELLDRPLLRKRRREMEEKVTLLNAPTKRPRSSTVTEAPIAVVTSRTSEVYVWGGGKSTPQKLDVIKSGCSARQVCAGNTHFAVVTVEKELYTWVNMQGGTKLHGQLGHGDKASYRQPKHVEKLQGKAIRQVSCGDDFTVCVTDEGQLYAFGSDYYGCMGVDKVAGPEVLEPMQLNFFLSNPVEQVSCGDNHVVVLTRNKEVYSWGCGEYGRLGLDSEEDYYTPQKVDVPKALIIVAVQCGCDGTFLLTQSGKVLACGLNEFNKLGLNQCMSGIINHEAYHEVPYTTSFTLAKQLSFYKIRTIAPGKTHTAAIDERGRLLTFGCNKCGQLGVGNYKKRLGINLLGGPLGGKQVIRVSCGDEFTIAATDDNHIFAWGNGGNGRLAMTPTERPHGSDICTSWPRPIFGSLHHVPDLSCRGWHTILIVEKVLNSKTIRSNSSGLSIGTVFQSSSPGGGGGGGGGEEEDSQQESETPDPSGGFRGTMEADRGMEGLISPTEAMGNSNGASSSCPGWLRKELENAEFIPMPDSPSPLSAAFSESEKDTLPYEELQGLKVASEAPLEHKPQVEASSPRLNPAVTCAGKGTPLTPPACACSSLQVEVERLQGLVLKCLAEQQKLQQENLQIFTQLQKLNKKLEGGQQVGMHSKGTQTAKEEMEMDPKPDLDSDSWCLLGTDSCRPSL

Chain of Serine/threonine-protein kinase Nek6 (Homo sapiens) (Q9HC98 whole entry): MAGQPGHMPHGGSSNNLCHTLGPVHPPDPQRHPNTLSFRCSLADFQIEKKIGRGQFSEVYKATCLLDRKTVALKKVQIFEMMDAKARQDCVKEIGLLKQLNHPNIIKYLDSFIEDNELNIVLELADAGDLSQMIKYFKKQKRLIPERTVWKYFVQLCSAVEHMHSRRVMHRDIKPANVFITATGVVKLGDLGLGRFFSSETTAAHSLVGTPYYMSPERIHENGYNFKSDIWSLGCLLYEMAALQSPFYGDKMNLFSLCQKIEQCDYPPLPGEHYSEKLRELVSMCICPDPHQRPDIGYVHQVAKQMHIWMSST
Chain of Serine/threonine-protein kinase Nek7 (Homo sapiens) (Q8TDX7 whole entry, looked up): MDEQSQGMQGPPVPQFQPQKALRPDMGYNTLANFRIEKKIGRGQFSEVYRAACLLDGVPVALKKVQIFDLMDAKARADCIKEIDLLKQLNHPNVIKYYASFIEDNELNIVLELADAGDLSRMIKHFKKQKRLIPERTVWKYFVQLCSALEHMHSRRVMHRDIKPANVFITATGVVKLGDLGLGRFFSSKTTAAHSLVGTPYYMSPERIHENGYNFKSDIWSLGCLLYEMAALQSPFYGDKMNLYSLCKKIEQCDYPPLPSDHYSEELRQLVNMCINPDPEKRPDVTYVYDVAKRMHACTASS
Chain of Casein kinase II subunit alpha (Homo sapiens) (P68400 whole entry, looked up): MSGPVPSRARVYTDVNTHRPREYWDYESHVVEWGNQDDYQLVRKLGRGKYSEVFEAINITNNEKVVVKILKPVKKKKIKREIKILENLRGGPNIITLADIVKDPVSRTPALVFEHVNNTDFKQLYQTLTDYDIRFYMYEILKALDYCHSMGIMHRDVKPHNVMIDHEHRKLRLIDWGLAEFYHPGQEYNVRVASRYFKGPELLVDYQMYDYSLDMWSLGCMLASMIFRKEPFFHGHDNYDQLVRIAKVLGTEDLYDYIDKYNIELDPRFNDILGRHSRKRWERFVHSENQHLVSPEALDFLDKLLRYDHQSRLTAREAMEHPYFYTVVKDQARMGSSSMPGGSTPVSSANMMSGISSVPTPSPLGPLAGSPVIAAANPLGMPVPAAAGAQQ
Chain of Sphingosine kinase 1 (Homo sapiens) (Q9NYA1 whole entry): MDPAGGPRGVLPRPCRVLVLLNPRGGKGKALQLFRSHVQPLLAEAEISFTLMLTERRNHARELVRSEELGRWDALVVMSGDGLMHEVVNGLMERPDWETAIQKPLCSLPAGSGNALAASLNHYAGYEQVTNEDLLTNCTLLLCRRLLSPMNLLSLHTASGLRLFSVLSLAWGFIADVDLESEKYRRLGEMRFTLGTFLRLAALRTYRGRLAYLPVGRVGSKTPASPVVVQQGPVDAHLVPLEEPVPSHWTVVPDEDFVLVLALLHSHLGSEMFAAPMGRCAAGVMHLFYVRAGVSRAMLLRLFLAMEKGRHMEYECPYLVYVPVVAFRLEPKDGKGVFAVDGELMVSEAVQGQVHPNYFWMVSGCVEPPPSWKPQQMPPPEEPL

Compound | inhibition [1] | inhibition [2] | inhibition [3] | inhibition [4] | inhibition [5] | inhibition [6] | inhibition [7] | inhibition [8] | inhibition [9] | inhibition [10] | inhibition [11] | inhibition [12] | inhibition [13] | inhibition [14] | inhibition [15] | inhibition [16] | inhibition [17] | inhibition [18] | inhibition [19] | inhibition [20]
CCn1c(-c2nonc2N)nc2cncc(C(=O)N3CCNCC3)c21 | -1.31% | 2.81% | 0.77% | 4.04% | 2.82% | 1.05% | 5.47% | 6.46% | 8.59% | 12.2% | 7.71% | 4.64% | 3.76% | 3.46% | 5.88% | 1.92% | 3.67% | 2.41% | 10.8% | 6%
CS(=O)(=O)CCN(CC#N)Cc1ccc(-c2ccc3ncnc(Nc4ccc(OCc5cccc(F)c5)c(Cl)c4)c3c2)o1 | -0.02% | -0.3% | -0.75% | 5.37% | 1.72% | 4.16% | 2.09% | 3.6% | 3.73% | 1.37% | 1.93% | 0.91% | 1.78% | 3.59% | 2.16% | 2.16% | -0.23% | 2.49% | 7.27% | 2.5%
